According to PubChem BioAssay AID720597 (Broad Institute, 2013):
Entries with a potency or affinity are not part of this list.

target: NAD-dependent protein deacylase sirtuin-5, mitochondrial (Homo sapiens) (UniProt Q9NXA8); test: blockers of sirtuin-5 peptide desuccinylation – biochemical, fluorescence imaging, cherry-pick, set 6, dose response (AID 720597); details: Purified SirT5, succinyl-peptide-AMC/trypsin fluorescence; series mostly up to 15 µM; activity change, negative = inhibition: at the top concentration;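 also: lower AMC signal can also come from blocking the trypsin step; 0% = median of neutral control wells and -100% = median of positive control wells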
Sequence (Q9NXA8 whole entry, looked up): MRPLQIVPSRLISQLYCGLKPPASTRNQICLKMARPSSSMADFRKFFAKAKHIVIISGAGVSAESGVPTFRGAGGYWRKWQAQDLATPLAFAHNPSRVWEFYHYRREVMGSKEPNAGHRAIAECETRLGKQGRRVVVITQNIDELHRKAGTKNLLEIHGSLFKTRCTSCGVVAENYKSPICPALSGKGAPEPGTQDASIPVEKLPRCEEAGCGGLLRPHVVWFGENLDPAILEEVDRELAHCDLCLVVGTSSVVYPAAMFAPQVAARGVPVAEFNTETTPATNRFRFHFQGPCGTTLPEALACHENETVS

Activity change, negative = inhibition, inactive:
C[C@@H]1CCCCO[C@@H](CN(C)C(=O)Nc2ccc(C(F)(F)F)cc2)[C@H](C)CN([C@H](C)CO)C(=O)c2cc(NS(=O)(=O)c3ccc(Cl)cc3)ccc2O1 5.23%, CC(C)NC(=O)N[C@H]1CC[C@H](CCNC(=O)C2CCCC2)O[C@@H]1CO 3.67%, COc1cccc(CN2[C@H](CO)[C@@H](c3ccccc3)C23CN(C(=O)C2CCC2)C3)c1 3.09% [at 16 µM], CO[C@H]1CN(C)C(=O)c2cc(NC(=O)NC3CCCCC3)ccc2OC[C@H](C)N(CCc2ccccc2)C[C@@H]1C 3.06%, COc1ccc(S(=O)(=O)N[C@H]2C=C[C@@H](CC(=O)NCCc3ccncc3)O[C@H]2CO)cc1 -4.77%, COc1ccc(S(=O)(=O)Nc2ccc3c(c2)C(=O)N([C@@H](C)CO)C[C@H](C)[C@H](CN(C)S(=O)(=O)c2ccc(Cl)cc2)OCCCC[C@@H](C)O3)cc1 17.8%, C=CCOC(=O)[C@@H]1[C@H]2C(=O)O[C@H](c3ccccc3)[C@H](c3ccccc3)N2[C@H](c2ccc(OCCOC(=O)[C@@H]3C[C@@H]4C(=O)N[C@@H](Cc5ccccc5)C(=O)N4[C@@H]3c3ccc(O)cc3)cc2)[C@@]12C(=O)Nc1ccc(I)cc12 12%, C[C@H](CO)N1C[C@H](C)[C@H](CN(C)Cc2ccc(-c3ccccc3)cc2)OCc2ccccc2-c2ccccc2C1=O -17.1%, Cc1noc(C)c1NC(=O)Nc1cccc2c1O[C@@H](CN(C)Cc1ccc(Oc3ccccc3)cc1)[C@H](C)CN([C@H](C)CO)C2=O -7.07%, C[C@@H]1CCCCO[C@H](CN(C)Cc2ccc(C(F)(F)F)cc2)[C@@H](C)CN([C@@H](C)CO)C(=O)c2cc(NS(=O)(=O)c3ccc(F)cc3)ccc2O1 -12.9%
